Hit rate of the full screen: of about 200,000 compounds, about 18,000 (9%) were called active. The full list was thinned out, with actives kept by preference. Unmarked numbers belong to inactive results. Cut-off read from the data, not from the text of the source: active = inhibition above about 50%; inactive = the rest.
Assay: antileishmanial activity against promastigotes – primary screen (AID 1063);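 note: promastigotes grown with compound for 44 hours at 28 °C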
Details: Leishmania major promastigotes, resazurin fluorescence viability; at 10 µM; hits give high values

Row | SMILES | inhibition
1 | CCOC(=O)C/C(C)=N\Nc1ccc([N+](=O)[O-])cc1[N+](=O)[O-] | 2.68%
2 | CCOC(=O)C1(S(=O)(=O)c2ccccc2)CCN(Cc2ccccc2)CC1 | 1.91%
3 | C#CCNC(=O)C1=C[C@@H](c2ccccc2)[C@H](CCCO)[C@@H](OCC)O1 | -3.12%
4 | COc1cccc(NC(=O)CS(=O)(=O)c2cn(CC(=O)N3CCOCC3)c3ccccc23)c1 | -7.03%
5 | CCCc1[nH]nc2c1C(c1ccc(Br)s1)C(C#N)=C(N)O2 (centres undefined) | 100% (active)
6 | CCOC(=O)CSc1nnc(NC(=O)c2cccc(S(=O)(=O)N3CCCC3)c2)s1 | -6.49%
7 | CCSC1=NCCN1S(=O)(=O)c1ccc(F)cc1 | -0.73%
8 | CCN1CCN(C(c2cccnc2)c2cc(Cl)c3cccnc3c2O)CC1 (centres undefined) | 52.4% (active)
9 | O=C(COc1cc(Cl)c(Cl)cc1Cl)NCCc1ccccn1 | -5.85%
10 | CCOC(=O)C(=CNc1cccc(C)n1)C(=O)OCC | -3.94%
11 | CC(C)Oc1ccc(Cc2n[nH]c(=S)n2Cc2ccccc2)cc1Cl | 4.91%
12 | CCc1nc2ccccc2c(C(=O)OC2CCCCC2=O)c1C (centres undefined) | 7.85%
13 | Cc1ccccc1C(OCC(O)CN1CCCCC1CCO)c1ccccc1 (centres undefined) | 99.7% (active)
14 | CCc1[nH]nc(C(=O)N2CCCC(CNS(=O)(=O)c3cccs3)C2)c1C (centres undefined) | -4.31%
15 | Cc1[nH]c2ccccc2c1/C=C(/C#N)C(=O)NC(C)C | 16.4%
16 | COc1ccc(C2CC(c3ccc(C)cc3)Nc3nc(N)nn32)cc1 (centres undefined) | 3.08%
17 | Cc1c(Cl)cccc1NC(=S)N(Cc1ccccc1)Cc1cccnc1 | 90.4% (active)
18 | C/C(=N\NC(=O)Cc1ccc(Cl)cc1)c1ccccn1 | 100% (active)
19 | O=C(CC1C(=O)NCCN1CC(c1ccccc1)c1ccccc1)NCCc1cn[nH]c1 (centres undefined) | -0.14%
20 | COc1ccc(Nc2cc(C)nc(-n3nc(C)cc3C)n2)cc1 | 28.9%
21 | c1ccc(-c2nnc(N3CCOCC3)c3ccccc23)cc1 | 14%
22 | O=C(NCc1ccccc1)C1=C[C@@H](C2CCCCC2)C[C@@H](OCc2ccc(CO)cc2)O1 | 50.2% (active)
23 | CCCCCC(=O)Nc1ccc2oc(-c3ccncc3)nc2c1 | 96.4% (active)
24 | COc1cc(NC(=O)COC(=O)c2cnc(C)cn2)c(C)cc1[N+](=O)[O-] | -4.51%

Row | SMILES | inhibition
25 | Cc1cc(Oc2ccccc2)nc(N2CCOCC2)n1 | -4.03%
26 | O=C(c1cn(-c2ccccc2)nc1-c1cccnc1)N1CCCCC1 | -1.11%
27 | COc1ccc(/C=N/NC(=O)c2ccccc2)cc1OS(=O)(=O)c1ccccc1 | 4.68%
28 | CCCOc1ccc(C2C(C(=O)c3ccc(C)o3)=C(O)C(=O)N2CCCn2ccnc2)cc1 (centres undefined) | -8.78%
29 | C=CCN(CC=C)C(=O)COC(=O)c1n[nH]c2ccccc12 | 1.59%
30 | Cc1cc(C)cc(C(=O)NC2C(=O)N3C(C(=O)O)=C(CSc4nnc(C)s4)CSC23)c1 (centres undefined) | -0.22%
31 | Cn1c(=O)c2c(ncn2CC(COCc2ccccc2Cl)OCc2ccccc2Cl)n(C)c1=O (centres undefined) | 96.2% (active)
32 | O=C(COc1ccc(Cl)cc1[N+](=O)[O-])N1CCCCC1 | -1.15%
33 | CC(C)n1c(C(O)c2ccccc2)nc2ccccc21 (centres undefined) | 5.37%
34 | CCOC(=O)c1ccc(N2C(=O)CC(N3CCN(C(=O)c4ccccc4)CC3)C2=O)cc1 (centres undefined) | -1.97%
35 | O=C(NC1CC1)c1ccc(-c2ccccc2)cc1 | 6.37%
36 | Cc1cc(OCCN2CCCC2)ccc1C(C)C | 96.4% (active)
37 | Cn1c(NN)nc2sc3c(c2c1=O)CCC3 | -2.23%
38 | C/C(=N/OC(=O)c1cccc(C(F)(F)F)c1)c1cnccn1 | -8.57%
39 | Cc1cc(C)n(-c2ccc(C(=O)O)cc2[N+](=O)[O-])n1 | -1.85%
40 | CCO[C@@H]1OC(C(=O)N2CCOCC2)=C[C@H](C)[C@H]1CCCO | -9.37%
41 | COc1cccc(-c2cc(C(=O)N/N=C/c3ccc(OC)c(COC(C)=O)c3)c3ccccc3n2)c1 | 10.4%
42 | O=C(COC(=O)C1CCCCC1)Nc1ccc([N+](=O)[O-])cc1 | -5.31%
43 | CC(C)c1cc(NCc2ccccn2)n2c(nc3ccccc32)c1C#N | 8.36%
44 | O=C(CN1CCN(S(=O)(=O)c2ccc(F)cc2)CC1)Nc1ccccc1F | 1.33%
45 | COc1ccc(/C=C/C(=O)OCC(=O)Nc2cccc(Oc3ccccc3)c2)c(OC)c1 | -2.55%
46 | O=C(O)CC/C(=N\NC(=O)c1ccc(F)cc1)c1ccc(Br)cc1 | -8.88%
47 | Cc1ccnc2nc(C(=O)OCC(=O)N(CC(C)C)CC(C)C)nn12 | 4.48%
48 | N/C(=N\OC(=O)N1c2ccccc2Sc2ccccc21)c1ccc(Br)cc1 | 26%

Row | SMILES | inhibition
49 | COc1ccc(-c2ccc(CCC(=O)O)n2NC(=O)c2ccc(C(C)(C)C)cc2)cc1 | -4.23%
50 | O=C(/C=C/c1ccc([N+](=O)[O-])cc1)NCCSCc1ccco1 | 62.9% (active)
51 | CC(C)(C)CN1CCNC(=O)C1CC(=O)NC1Cc2ccccc2C1 (centres undefined) | -0.33%
52 | COC(=O)c1ccc(-n2cnc3ccccc32)nc1 | 25%
53 | O=C(c1cccc(F)c1)N1CCN(c2ccc([N+](=O)[O-])c(N3CCCCC3)c2)CC1 | 4.09%
54 | COC(=O)c1ccc(NC(=S)NN2CCOCC2)cc1 | -9.83%
55 | COc1cc2c(cc1OC)C(C(C)C)=NC(C)(C)C2 | -1.29%
56 | C=CCNc1nnc(C)c2ccccc12 | 8%
57 | COCCn1nnnc1C(c1ccccc1Cl)N1CCN(c2ccccc2OC)CC1 (centres undefined) | -0.67%
58 | CCN(C(=O)CSc1nc2ccccc2n1CC)C1CCS(=O)(=O)C1 (centres undefined) | -3.23%
59 | CC(=O)N1CCN(c2cccc(C)c2C)CC1 | -2.3%
60 | O=C(Nc1cccc(Cl)c1N1CCOCC1)c1ccc2c(c1)OCCO2 | 11.1%
61 | CC(CN1CCOCC1)c1ccccc1 (centres undefined) | 5.49%
62 | COc1cccc(-n2c(SCC(=O)NC3CCCCC3)nc3n[nH]c(C)c3c2=N)c1 | 20.6%
63 | CC(=O)Nc1ccc(C(=O)CSc2nc3ccc(C)cc3[nH]2)cc1 | 52.9% (active)
64 | CN(C)c1ccnc(Nc2ccc(F)cc2)c1C#N | -2.28%
65 | CCc1cccc2c(C=C(C#N)C#N)cn(CC(=O)N3CCCCC3)c12 | 78% (active)
66 | CCS(=O)(=O)c1ccc(O)c(NC(=O)COc2ccc(Cl)cc2)c1 | -12.8%
67 | O=C(CCCCCNC(=O)c1ccccc1)N/N=C/c1ccccc1 | -3.34%
68 | CN(C)c1nccc(NCc2ccccc2)c1C#N | -3.1%
69 | Cc1ccc(NC(=O)CN2CCc3ccccc3C2)cc1 | -2.33%
70 | Cc1nn(CC2CC2)c(=O)n1N(C)c1ncc(C(F)(F)F)cc1Cl | 74.1% (active)
71 | CCOC(=O)c1cc2c(n(-c3ccc(C)cc3)c1=O)CCCC2=O | 15.4%
72 | O=C(Nc1ccncc1)c1ccccc1[N+](=O)[O-] | 11.9%

Row | SMILES | inhibition
73 | O=C(/C=C/c1c(F)cccc1Cl)Nc1nn[nH]n1 | -6.22%
74 | O=C(CSc1nc2ccc(Nc3nc(N4CCOCC4)nc(N4CCOCC4)n3)cc2s1)NCc1ccco1 | 66% (active)
75 | CSc1ccccc1C(=O)NCc1ccccc1 | -0.25%
76 | Cc1ccc(S(=O)(=O)N(CC(=O)NN=C2CCN(C)CC2)c2ccc(F)cc2)cc1 | -0.06%
77 | Cc1ccc(C)c(-n2nnnc2SCC(=O)c2c(N)n(C)c(=O)n(C)c2=O)c1 | -5.78%
78 | N#CC1=C(N)Oc2c(sc3ccccc23)C1c1ccco1 (centres undefined) | 9.33%
79 | Cn1cc(S(=O)(=O)N2CCC(Cc3ccccc3)CC2)c(=O)n(C)c1=O | -5.82%
80 | CCOC(=O)C1CCN(C(c2cc3cc(C)cc(C)c3[nH]c2=O)c2nnnn2C2CCCCC2)CC1 (centres undefined) | 88.6% (active)
81 | O=C(CCNC(=O)c1ccc([N+](=O)[O-])cc1)Nc1ccccc1N1CCOCC1 | 7.58%
82 | O=C(Nn1c(-c2ccc(Cl)cc2)nc2ccccc2c1=O)c1cccnc1Cl | 55.3% (active)
83 | OC(COc1ccc2ccccc2c1)Cn1cncn1 (centres undefined) | -2.08%
84 | O=C(CCc1ccccc1)NCCc1cccs1 | -9.15%
85 | CC(=O)Nc1ccc(S(=O)(=O)Nc2ccc(-c3ccc4nnc(C)n4n3)cc2)cc1 | -6.31%
86 | C=CCOc1c(CNn2cn[nH]c2=S)cccc1OC | 25.5%
87 | Fc1ccc2nc(Nc3nc4c(s3)CCCC4)sc2c1 | 77.9% (active)
88 | O=c1[nH]c(CCl)nc2cc(-c3ccc(Cl)cc3)sc12 | 96.9% (active)
89 | OCCNCCCCOc1ccccc1F | 19.1%
90 | CCCn1c(SCC(=O)Nc2cccc(C(=O)OCC)c2)nnc1-c1ccoc1C | 23.8%
91 | COC(=O)NNC1=CC(=O)CC(C)(C)C1 | -0.84%
92 | O=C(c1nnc(-c2ccc(Cl)cc2)o1)C1CCCC1 | -8.13%
93 | CC(CC(=O)Nc1ccccc1)n1ccnc1 (centres undefined) | -7.2%
94 | O=C(CN1C(=O)C2C3CCC(C3)C2C1=O)Oc1ccc2ccccc2c1 (centres undefined) | 7.23%
